From PubChem BioAssay (EPA / NIEHS) come the findings set out here.

SMILES strings stand for the structures. Inconclusive results are not listed. Active and inactive are the calls of the source. Rule for the calls: active = hit-call score of the fitted dose curve at least 0.9, where 1 is the maximum; inconclusive = response in the unintended direction; inactive = score below 0.9.

Chain of Cytochrome P450 2C19 (Homo sapiens) (P33261 whole entry, looked up): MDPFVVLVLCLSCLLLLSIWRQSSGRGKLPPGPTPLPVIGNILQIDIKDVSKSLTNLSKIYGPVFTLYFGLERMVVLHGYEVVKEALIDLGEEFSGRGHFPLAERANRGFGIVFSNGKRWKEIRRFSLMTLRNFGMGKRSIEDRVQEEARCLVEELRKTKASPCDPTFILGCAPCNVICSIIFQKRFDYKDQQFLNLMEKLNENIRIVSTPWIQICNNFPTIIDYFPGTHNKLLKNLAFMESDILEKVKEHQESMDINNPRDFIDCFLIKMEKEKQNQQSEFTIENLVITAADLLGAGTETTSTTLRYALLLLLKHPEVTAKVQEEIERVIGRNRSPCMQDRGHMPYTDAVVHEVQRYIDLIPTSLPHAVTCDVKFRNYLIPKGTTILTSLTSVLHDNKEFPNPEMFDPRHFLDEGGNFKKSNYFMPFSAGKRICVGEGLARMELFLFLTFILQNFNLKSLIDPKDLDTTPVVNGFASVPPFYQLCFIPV

Read-out in this test: Cytochrome P450 2C19 (Homo sapiens) (UniProt P33261)
The test can be described thus: CLD_CYP2C19_6hr: CellzDirect (CLD) Gene Expression Assay for xenobiotic metabolism (CYP2C19) at 6 hours (AID 2283678). The procedure: CLD_6hr is a cell-based, multiplexed-readout assay that uses hepatocyte, a human liver primary cell, with measurements taken at 6 hours after chemical dosing in a 96-well plate.CLD_CYP2C19_6hr is one of 16 assay component(s) measured or calculated from the CLD_6hr assay. It is designed to make measurements of mRNA induction, a form of inducible reporter, as detected with chemiluminescence signals by Quantitative Nuclease Protection Assay (qNPA) technology.Data from the assay component CLD_CYP2C19_6hr was analyzed at the endpoint, CLD_CYP2C19_6hr, in the positive analysis fitting direction relative to DMSO as the negative control and baseline of activity. Using a type of inducible reporter, gain-of-signal activity can be used to understand changes in the reporter gene as they relate to the gene CYP2C19. Furthermore, this assay endpoint can be referred to as a primary readout. To generalize the intended target to other relatable targets, this assay endpoint is annotated to the cyp intended target family, where subfamily is xenobiotic metabolism.
Human hepatocyte cultures were treated daily for two consecutive days with fresh dosing solutions containing appropriate concentrations of the 320 ToxCast chemicals (chemical identities were blinded to CellzDirect and other ToxCast collaborators), vehicle control (0.2% DMSO), and positive control inducers as summarized in Table 1. Due to the large number of treatment groups and chemicals examined, the ToxCast chemicals were divided into two groups (spanning two independent cultures of hepatocytes from separate donor preparations (Hu778: ToxCast plates 1 and 2; Hu776: ToxCast plates 3 and 4). Each preparation of human hepatocyte cultures was treated with respective vehicle control, medium only control, set of six positive controls/reference chemicals for the five hepatic receptor pathways, and a subset of eight of the ToxCast chemicals (indoxacarb, pyrithiobac-sodium, norflurazon, cyhalofop-butyl, methomyl, thiram, acetochlor, and propiconazole). These replicate data, coupled with internal replicates designed within the blinded ToxCast chemical library, provided additional data to evaluate interindividual differences between hepatocyte preparations and their potential impact on chemical profiles.Cell morphology and integrity were evaluated using phase-contrast microscopy as an indicator of hepatocyte cell health (Tyson & Green, 1987). Cultures for each treatment group (i.e., media, vehicle [0.2% DMSO], positive control inducers [multiple concentrations], and the ToxCast chemicals [multiple concentrations]) were observed and cell morphology was assessed relative to vehicle control cultures at each harvest time point (0, 6, 24, or 48 h). […] Images were evaluated at the conclusion of the study to assess changes in cell integrity and account for the effects of chemical exposure on uncharacteristic changes in concentration-dependent gene expression profiles. The results from these determinations of apparent cytotoxicity were annotated (yes/no) alongside the corresponding qNPA data for reference.At the conclusion of each treatment period, hepatocyte cultures (96-well) were washed with 1 volume of HBSS, lysed by addition of 25 ul ArrayPlate lysis buffer (HTG, Tucson, AZ), and 70 ul/well of Denaturation Oil, denatured by incubation at 95C for 10 min, and frozen at approximately -70C until analysis by nuclease protection assay (qNPA) (Roberts et al., 2007). For qNPA analysis, cell lysates were thawed at 50C for approximately 30 min, qNPA probes were added, and samples were incubated at 95C for 10 min to begin the detection process by denaturing the target RNA, dissociating the duplexes and secondary structure hybridization. At the conclusion of the hybridization period, S1 nuclease reagent was added to each sample to digest all nonprotected nucleotides at 50C for 60-90 min. […]
With `CNC(=O)Oc1ccccc1OC(C)C`, the compound was classed as inactive.

For the compound `Cc1[nH]c(=O)n(C(C)(C)C)c(=O)c1Cl`, the result was inactive.

For the compound `COC(=O)c1ccccc1S(=O)(=O)NC(=O)N(C)c1nc(C)nc(OC)n1`, the call was inactive.

`CC1(c2ccc(Oc3ccccc3)cc2)OC(=O)N(Nc2ccccc2)C1=O` (stereo not given): the call was inactive.

For `OCCOc1ccccc1`, the compound was called inactive.

Turning to `O=S(=O)(O)C(F)(F)C(F)(F)C(F)(F)C(F)(F)C(F)(F)C(F)(F)C(F)(F)C(F)(F)F`, the outcome was inactive.

As for `Cc1cc(C)nc(NC(=O)NS(=O)(=O)c2ccccc2C(=O)OC2COC2)n1`, the compound was called inactive.

Take `O=C(NC(=O)c1c(F)cccc1F)Nc1ccc(OC(F)(F)C(F)OC(F)(F)F)c(Cl)c1` (stereo not given): the call was inactive.

As for `CCN(CC)C(=O)SCc1ccc(Cl)cc1`, the compound was classed as inactive.

In the case of `CNC(=O)CSP(=S)(OC)OC`, the compound was called inactive.

On to `[2H]C1([2H])[n+]2ccccc2-c2cccc[n+]2C1([2H])[2H]`, for which the outcome was inactive.

Turning to `COc1nn(CSP(=S)(OC)OC)c(=O)s1`, the result was inactive.

As for `C#CCN1C(=O)COc2cc(F)c(N3C(=O)C4=C(CCCC4)C3=O)cc21`, the call was inactive.

Regarding `CCCN(CCOc1c(Cl)cc(Cl)cc1Cl)C(=O)n1ccnc1`, the result was inactive.

Consider `O=C(O)C(F)(F)C(F)(F)C(F)(F)C(F)(F)C(F)(F)C(F)(F)C(F)(F)F`, for which the compound was classed as inactive.

With `CCOCN(C(=O)CCl)c1c(C)cccc1CC`, the outcome was inactive.

For the compound `COC(=O)c1ccccc1S(=O)(=O)NC(=O)Nc1nc(C)nc(OC)n1`, the outcome was inactive.

In the case of `CN1CSC(=S)N(C)C1`, the compound was called inactive.

Turning to `CNC(=O)Oc1cccc(N=CN(C)C)c1`, the compound was called inactive.

On to `CCS(=O)(=O)c1cccnc1S(=O)(=O)NC(=O)Nc1nc(OC)cc(OC)n1`, for which the compound was classed as inactive.

Consider `CCC(C)(C)C(=O)OC1=C(c2ccc(Cl)cc2Cl)C(=O)OC12CCCCC2`, for which the result was inactive.

Turning to `O=[N+]([O-])/N=C1\NCCN1Cc1ccc(Cl)nc1`, the outcome was inactive.

For the compound `Clc1ccccc1-c1nnc(-c2ccccc2Cl)nn1`, the call was inactive.

With `N#Cc1c(Cl)c(Cl)c(Cl)c(C#N)c1Cl`, the call was inactive.

In the case of `O=C1c2ccccc2C(=O)N1SC(Cl)(Cl)Cl`, the compound was classed as inactive.

`CC1(C)C(C=C(Cl)Cl)C1C(=O)OC(C#N)c1ccc(F)c(Oc2ccccc2)c1` (stereo not given): the compound was called inactive.

In the case of `CCC(C)Nc1c([N+](=O)[O-])cc(C(C)(C)C)cc1[N+](=O)[O-]` (stereo not given), the compound was classed as inactive.

For `COC(=O)c1ccccc1CS(=O)(=O)NC(=O)Nc1nc(OC)cc(OC)n1`, the compound was classed as inactive.

With `O=C(O)COc1ccc(Cl)cc1Cl`, the compound was classed as inactive.

On to `Oc1ccc(Cl)cc1Cc1ccccc1`, for which the result was inactive.
